High-throughput results as filed in PubChem.
Sampled rows, rich in hits. Any-hit rate of the full collection: about 2.8%.
TGFb SMAD3 inh – qHTS for Inhibitors of TGF-b; HepG2 CAGA-GFP TGF-b/SMAD3 reporter, GFP fluorescence, 18 h; TGF-beta stimulated, 500 pg/mL final; 410,000 compounds, 1.2% hits; Potency, µM (doses to about 46.1 µM), for the others: top-dose activity, negative = inhibition, actives largely listed as inhibitors; further: on the % scale 0 is the no-effect control and ±100 the full control effect; nearly all actives have a fitted effect of over 65% in size
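Cell-based qHTS in HEPG2 carrying a CAGA-GFP Smad reporter; compounds added before 500 pg/mL final TGF-beta, 18 h incubation at 37 degrees C, GFP fluorescence quantified per cell by imaging cytometry.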
HepG2 viability – qHTS for Inhibitors of TGF-b: Cytotox Counterscreen | HepG2 CAGA-GFP viability, ATP luminescence, 18 h | Potency, µM (titrated, usually from 46.1 µM), inactives show top-dose activity change, negative = cytotoxicity, hits mostly cytotoxic | 410,000 compounds, 0.76% hits | AID 588856, 2011
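CellTiter-Glo luminescence gave cytotoxicity after 18 hours at 37 degrees C. The cells were HepG2 CAGA-GFP in 1% FBS DMEM, stimulated with 500 pg/mL TGF-beta after compound addition. %Activity was normalised to no-cell wells (complete cell-killing) and DMSO (no toxicity), and curves were fitted and classified.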
S2 tox – Viability Counterscreen for Primary qHTS for Inhibitors of ATXN expression; S2 cells (HEK-293 line with an ATXN2-luciferase reporter) viability, CellTiter-Fluor protease fluorescence, 24 h; Potency, µM (highest dose often 56.7 µM), actives largely listed as cytotoxic; 400,000 compounds, 0.49% hits; further: nearly all actives have a fitted effect of over 40% in size
HTT aggregate – qHTS Multiplex Assay to Identify Dual Action Probes in a Cell Model of Huntington: Aggregate Formation (GFP) | Potency, µM (doses to about 46.1 µM), inactives show at the top dose activity change, negative = inhibition, hits mostly inhibitors | 220,000 compounds, 1.1% hits | PC12 HttQ103-GFP aggregates, Acumen cytometry, 40 h | AID 1688, 2009; further: on the % scale 0 is the no-effect control and ±100 the full control effect; nearly all actives have a fitted effect of over 60% in size
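Using laser scanning cytometry, GFP-positive aggregates were counted after lysis of PC12 cells induced with 100 nM tebufenozide to express HTT exon 1 Q103–GFP. Compounds were tested in titration.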
HTT ATP protect – qHTS Multiplex Assay to Identify Dual Action Probes in a Cell Model of Huntington: Cytoprotection (ATP) | 230,000 compounds, 0.14% hits | Potency, µM (titrated, usually from 56.4 µM), inactives show cytoprotection (ATP increase), usual class: activators | PC12 HTT-Q103 induced, cytoprotection, ATP luminescence, 40 h; further: % of control where 0% means no effect; nearly all actives have a fitted effect of over 45% in size
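Compounds added alongside 100 nM tebufenozide, which induces toxic Q103 huntingtin exon 1-GFP in stable PC12 cells; surviving cells quantified by luminescent ATP measurement. Medium: phenol red-free DMEM, 5% equine and 5% calf serum.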
ATXN2 expr inh – Primary qHTS for Inhibitors of ATXN expression; HEK-293 ATXN2-luciferase reporter, luminescence, 24 h; Potency, µM (top dose mostly 57 µM), without a hit: at the top dose activity change, negative = inhibition, actives largely listed as inhibitors; 360,000 compounds, 0.72% hits; AID 1745845, 2022; further: on the % scale 0 is the no-effect control and ±100 the full control effect; nearly all actives have a fitted effect of over 55% in size
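qHTS (up to 57 uM final) was run with 24 h compound exposure of reporter cells at 37 °C. Each well was multiplexed: SteadyGlo luminescence measured ATXN2-luciferase expression after a fluorogenic Gly-Phe-AFC viability readout (25 uM final).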
* = called active by the depositor; i = inactive; ? = inconclusive; nt = no result given; [ ] = another dose, or the depositor's remark. The call rests on the fitted dose curve; in most records, active means well fitted curve in the direction sought with a large enough effect; inconclusive means small, poorly fitted or top-dose-only effect, or another doubt; inactive means no such curve, though single readings can be large; an effect the other way counts as inactive or inconclusive. Potency means the concentration at half of the fitted maximal effect.

SMILES | TGFb SMAD3 inh | HepG2 viability | S2 tox | HTT aggregate | HTT ATP protect | ATXN2 expr inh
Cc1cc(Nc2ccccc2)n(-c2ccccc2)n1 | -12.4% | -0.1% | i | 2.7% | -5.2% | -19.5%
C[N+]1(C)CC[C@@H](OC(=O)[C@@](O)(c2ccccc2)C2CCCC2)C1 | nt | nt | i | nt | ? | nt
Cn1cc([N+](=O)[O-])c(C(=O)N(Cc2ccccc2)Cc2ccccc2)n1 | 7.9% | 9.6% | i | 24.3% | 2.51µM* | -13.8%
CCOC(=O)C1=C(c2ccccc2)N=c2s/c(=C\c3ccc(O)cc3)c(=O)n2C1c1cccs1 (stereo not drawn) | ? | -89.3% | ? | ? | -77.6% | 28.2µM*
CC(C)Nc1nc(NCCOc2ccccc2Cl)c2sc(-c3ccccc3)cc2n1 | ? | 14.1µM* | ? | nt | nt | ?
COc1ccc(CCNC(=O)c2ccc3c(c2)OCCO3)cc1 | 0.0% | -1.6% | ? | 7.9% | nt | -4.4%
COc1ccc([N+](=O)[O-])c(S(=O)(=O)c2ccc(Cl)cc2)n1 | 1.78µM* | 0.631µM* | nt | ? | -54.7%[10 µM] | ?
CC(=O)c1ccccc1-c1csc2ncnc(Sc3nnnn3C)c12 | ? | -2.1% | ? | nt | nt | ?
CCN1C(=O)[C@H]2[C@H]3[C@H](O)[C@H](O)C/C(=N/OCC(C)C)[C@@H]3CC[C@@H]2C1=O | nt | nt | nt | nt | 16.4%[10 µM] | nt
Cc1ccc(OCC(=O)c2cc(C)c(C)cc2C)c([N+](=O)[O-])n1 | 11.2µM* | -32.1% | i | ? | -34.4% | 1.4%
CC(C)CCNC(=O)C1CCN(C(=O)c2cc3sccc3n2Cc2ccc(Cl)cc2)CC1 | 6.31µM* | -20.9% | nt | nt | nt | nt
N#CC1=C(SCC(=O)NC23CC4CC(CC(C4)C2)C3)NC(=O)C(C#N)C12CCCCC2 (stereo not drawn) | 11.2µM* | -26.1% | ? | 3.55µM* | 14.2%[10 µM] | ?
O=C(COC(=O)c1ccc(C(F)(F)F)cc1)NC(=O)C1CCCCC1 | 4.0% | -2.1% | nt | nt | nt | nt
CCN(CC)C(=O)[C@H]1C[C@H](CC(=O)NCc2ccc(OC)c(OC)c2)C(=O)N2CCc3c([nH]c4ccc(Cl)cc34)[C@]12C | ? | -7.8% | ? | nt | nt | -12.0%
CCCCC/C=C\C\C=C/C=C/C=C/[C@@H](SCC(N)C(=O)NCC(=O)O)[C@@H](O)CCCC(=O)O (stereo partly drawn) | nt | nt | nt | nt | -13.1% | nt
c1cc2c(cc1Cc1cncc(Cc3ccc4c(c3)OCO4)c1)OCO2 | 21.8% | 5.7% | nt | nt | nt | nt
Cn1nnnc1Sc1ncnc2scc(-c3ccc(C#N)cc3)c12 | ? | -122.8% | 10µM* | nt | nt | 10µM*
OC1(c2ccc3c(c2)CN(Cc2ccco2)CCO3)CCN(c2ccccc2F)CC1 | nt | nt | i | nt | nt | nt
CN=c1scc(-c2ccco2)n1/N=C/c1ccc(O)c(O)c1 | -10.1% | -22.7% | i | 8.91µM* | -237.2% | 51.9%
Cc1cc(C)nc(N(C#N)CC(=O)c2ccccc2)n1 | 3.7% | -25.6% | ? | ? | -13.2% | -14.2%
COc1cccc(C(NC(C)=O)c2ccc3cccnc3c2O)c1 (stereo not drawn) | ? | -25.2% | ? | nt | nt | ?
O=C(NCCCN1CCN(c2ccc(F)cc2)CC1)c1cc2c(s1)-c1ccccc1OC2 | ? | -84.5% | ? | nt | nt | 28.2µM*
Oc1[nH]c2ccccc2c1N=NC(=S)N1CCOCC1 | 7.08µM* | 3.16µM* | 3.16µM* | ? | -71.0%[10 µM] | nt
CCOC(=O)CSc1nc2sc(C)c(C)c2c(=O)[nH]1 | 0.4% | -2.7% | i | 7.7% | -2.6% | 6.0%
COCCNc1nc(NCCOC)c2sc(-c3ccccc3)cc2n1 | -1.9% | -29.0% | i | nt | nt | -17.0%
SMILES | TGFb SMAD3 inh | HepG2 viability | S2 tox | HTT aggregate | HTT ATP protect | ATXN2 expr inh
CC1=Nc2cc(C(=O)O)ccc2Sc2ccc(C)cc21 | 0.1% | 5.4% | i | -1.9% | 17.3% | 11.0%[11.3 µM]
Cc1ccc(CNc2ncnc3sc(C(=O)N4CCC(N5CCCC(O)C5)CC4)c(C)c23)o1 (stereo not drawn) | nt | nt | i | nt | nt | nt
Cc1cc(=O)oc2cc(O)ccc12 | -0.8% | 3.6% | i | 7.8%[20.6 µM] | 5.62µM* | 0.7%
O=C(Nc1cc(Br)ccc1O)C1CC(c2ccccc2Cl)=NO1 (stereo not drawn) | 15.8µM* | -57.1% | i | nt | nt | 4.7%
Cc1ccc2c(c1)COc1c3ccc(C(=O)O)cc3nn1-2 | 6.0% | -27.3% | i | nt | nt | 7.94µM*
O=[N+]([O-])c1ccc(N2CCOCC2)cc1O | 13.9% | -2.3% | ? | -4.8%[9.22 µM] | -14.2%[10 µM] | 7.7%
CN(C)CCNC(=O)c1sc2nc(-c3ccccc3)cc(C(F)(F)F)c2c1N | ? | 11.2µM* | i | nt | nt | ?
CCC(C)NC(=O)c1ccc2c(c1)N=C(C)c1cc(C)ccc1S2 (stereo not drawn) | 7.08µM* | -22.0% | ? | nt | nt | -19.1%
CN(Cc1ccccc1)C(=O)c1ccc(Nc2nc(C(N)Cc3ccc(C(F)(F)F)cc3)cs2)nc1 (stereo not drawn) | ? | 10µM* | 31.6µM* | nt | nt | ?
CC(=O)OCON[N+]([O-])=NC1CCCCC1 | -6.6% | -5.8% | nt | nt | nt | nt
CCN1CCN(c2ccc(Cl)cc2NC(=O)c2ccco2)CC1 | 18.6% | -18.6% | i | nt | nt | nt
COc1ccc(C2c3[nH]c4ccc(OC)cc4c3CCN2C(=O)Nc2ccccc2)cc1 (stereo not drawn) | 8.91µM* | -23.3% | ? | nt | nt | -23.5%
CCOC(=O)c1cc(C#N)c(SC(C(=O)N2CCCCC2)c2ccccc2)nc1C (stereo not drawn) | -8.8% | -7.1% | nt | nt | nt | nt
CCSc1nc2ccccc2n1C(=O)/C=C/c1ccc(OC)c(OC)c1 | ? | -51.7% | 8.91µM* | ? | ? | 7.94µM*
